PubChem BioAssay (NCATS)
Records with an inconclusive call do not appear. Activity calls are given as the source filed them. Calls follow the shape of the dose curve; as a rule, active = well fitted curve in the direction sought with a large enough effect; inconclusive = small, poorly fitted or top-dose-only effect, or another doubt; inactive = no such curve, though single readings can be large; an effect the other way counts as inactive or inconclusive.

Key:
[1] = Confirmatory screen GU Rhodamine qHTS for Zika virus inhibitors qHTS (AID 1347157); also: potency is read from the fitted curve at half-maximal effect; nearly all actives have a fitted effect of over 70% in size
Summary of the method: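 Noncovalent NS2B hydrophilic domain/NS3 protease complex (25 nM final) in 10 mM Tris-HCl pH 8.0, 0.01% Tween 20, preincubated 15 min with compounds (up to 114 microM), then 1.5 microM Rhodamine110 substrate. Fluorescence change over 15 min fitted to 4-parameter Hill.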

[2] = tested on: Zika virus NS2B-NS3 protease (linked construct); experiment: Primary screen NINDS Rhodamine qHTS for Zika virus inhibitors (AID 1347160); also: nearly all actives have a fitted effect of over 55% in size; also: potency is read from the fitted curve at half-maximal effect
Summary of the method: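 Kinetic fluorescence (Ex 480 nm, Em 540 nm) over 15 min with 1.5 microM Rhodamine110 peptide and 25 nM linked protease.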

[3] = Confirmatory screen NINDS Rhodamine qHTS for Zika virus inhibitors (AID 1347161); also: potency is read from the fitted curve at half-maximal effect; nearly all actives have a fitted effect of over 60% in size
Summary of the method: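 Aprotinin served as in-plate control. Conditions: 25 nM linked NS2B-NS3, pH 8.0 Tris buffer, titrated compounds, 15 min preincubation and 15 min reaction with 1.5 microM Rhod110 substrate at room temperature.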

[4] = tested on: Zika virus NS2B-NS3 protease; experiment: Primary screen GU AMC qHTS for Zika virus inhibitors (AID 1347154); also: nearly all actives have a fitted effect of over 70% in size
Summary of the method: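 Unlinked Zika NS2B hydrophilic domain–NS3 protease complex at 25 nM in 10 mM Tris-HCl pH 8.0, 0.01% Tween 20, with an AMC peptide substrate. Fluorescence change (340/450 nm) over 15 min at room temperature, normalized to controls, fitted to 4-parameter Hill.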

[5] = qHTS of pediatric cancer cell lines to identify multiple opportunities for drug repurposing: Primary screen for BT-12 cells (AID 1347101); settings: BT-12 viability, CellTiter-Glo luminescence, 48 h; also: potency is read from the fitted curve at half-maximal effect; nearly all actives have a fitted effect of over 25% in size
Summary of the method: (§1)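 Cells (500-1,000/well) rested 5 h, then received compounds for 48 h; metabolically active cells were measured by CellTiter-Glo luminescence. Final concentrations spanned up to 46 µM (MIPE, 11-point) or 0.59 nM-46 µM (NPC, 8-point) in primary screens, 11-point in follow-ups.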

[6] = qHTS of pediatric cancer cell lines to identify multiple opportunities for drug repurposing: Primary screen for Rh18 cells (AID 1347102); settings: Rh18 rhabdomyosarcoma viability, CellTiter-Glo luminescence, 48 h; also: potency is read from the fitted curve at half-maximal effect; nearly all actives have a fitted effect of over 65% in size
Summary of the method: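 Viability after 48 h compound treatment at 37C, 500-1,000 cells/well, read as ATP luminescence with CellTiter-Glo. Primary screens used 11-point (MIPE, 0.78 nM-46 µM) or 8-point (NPC, 0.59 nM-46 µM) final concentrations; follow-up screens used 11-point dilutions.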

[7] = qHTS of pediatric cancer cell lines to identify multiple opportunities for drug repurposing: Primary screen for OHS-50 cells (AID 1347103); settings: OHS-50 osteosarcoma viability, CellTiter-Glo luminescence, 48 h; also: potency is read from the fitted curve at half-maximal effect; nearly all actives have a fitted effect of over 40% in size
Summary of the method: as §1

[8] = target: Lysine-specific demethylase 5B (Homo sapiens) (UniProt Q9UGL1); experiment: Optimization screen for KDM5B Histone Demethylases FDH coupled qHTS against the LOPAC library (AID 1347166)
Summary of the method: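 KDM5BDeltaAP (200nM final) preincubated 10 min with compound, then 12.5uM H3K4Me3, 25uM a-ketoglutarate, ascorbate, Fe(II), NAD+ and FDH added; 50mM HEPES pH 7.5, 0.01% Tween-20. NADH fluorescence (340/450 nm) change over 30 min, room temperature.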

[9] = tested on: Zika virus NS2B-NS3 protease (linked construct); experiment: Confirmatory screen NINDS AMC qHTS for Zika virus inhibitors (AID 1347152); also: potency is read from the fitted curve at half-maximal effect; nearly all actives have a fitted effect of over 70% in size
Summary of the method: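 Linked NS2B-NS3 1 nM, Tris pH 8.0/0.01% Tween 20; cpd 15 min RT dark; + Nle-KRR-AMC 10 µM (Km 18.3 µM); read 0 and 15 min, 340/450 nm; %inh vs controls, 4-param Hill.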

[10] = tested on: Zika virus NS2B-NS3 protease (unlinked complex); experiment: Primary screen GU Rhodamine qHTS for Zika virus inhibitors: Unlinked NS2B-NS3 protease assay (AID 1347159); also: nearly all actives have a fitted effect of over 60% in size; also: potency is read from the fitted curve at half-maximal effect
Summary of the method: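 A qHTS format was used, with compound concentrations ranging up to 114 microM. Each compound was preincubated with 25 nM NS2B-NS3 protease, and the substrate was then added at 1.5 microM. Curves were fitted with a 4-parameter Hill model.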

[11] = tested on: Zika virus NS2B-NS3 protease (linked); experiment: 384 well plate NINDS AMC confirmatory qHTS for Zika virus inhibitors (AID 1347163); also: nearly all actives have a fitted effect of over 50% in size; also: potency is read from the fitted curve at half-maximal effect
Summary of the method: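 Linked protease 5/30/60 nM final; cpds up to 1 mM final, ~15 min preinc. Substrate Ac-VKTGKR-AMC 30 microM final. RT, dark, 25 min; FI ex 355/em 460; normalized to no-enzyme/no-inhibitor ctrls.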

[12] = tested on: Zika virus NS2B-NS3 protease (linked construct); experiment: 384 well plate NINDS Rhodamine confirmatory qHTS for Zika virus inhibitors (AID 1347164);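 also: fluorescence from protease cleavage of Ac-LKRR-rhodamine 110 substrate; nearly all actives have a fitted effect of over 65% in size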; also: potency is read from the fitted curve at half-maximal effect
Summary of the method: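 Fluorescence read at ex 485 nm/em 538 nm, 25 min after adding 10 microM Ac-LKRR-Rd substrate at room temperature in the dark; signal normalized to no-enzyme and no-inhibitor controls. Enzyme final 5, 30 or 60 nM; compounds, ~15 min preincubation.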

[13] = Vero cells viability qHTS for Zika virus inhibitors (AID 1347167)
Summary of the method: (§2)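 Cells seeded at 2.5 x 10^5 cells/mL in DMEM with 4% FBS and attached overnight at 37 degrees C, then exposed to compound for 24 to 48 hours. Viability read as ATP content by CellTiter Glo luminescence.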

[14] = HepG2 cells viability qHTS for Zika virus inhibitors (AID 1347168)
Summary of the method: as §2

Furin (Homo sapiens) = Furin (Homo sapiens) (UniProt P09958); experiment: Furin counterscreen qHTS for Zika virus inhibitors (AID 1347149); also: nearly all actives have a fitted effect of over 70% in size; also: potency is read from the fitted curve at half-maximal effect
Summary of the method: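 Fluorogenic cleavage of BOC-RVRR-AMC (2 microM final, Km ~15 µM) was monitored (ex 340, em 450 nm) at 37C after 15 min RT preincubation of 5 nM furin with compounds in HEPES pH 7.0 buffer with CaCl2 and Triton X-100. Percent inhibition was fitted to a 4-parameter Hill curve.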

[15] = tested on: Zika virus NS2B-NS3 protease (unlinked complex); experiment: Confirmatory screen GU AMC qHTS for Zika virus inhibitors (AID 1347153); settings: Recombinant NS2B-NS3 protease, AMC substrate fluorescence
Summary of the method: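 Fluorescence change (ex 340/em 450 nm) over 15 min, ~20% substrate conversion, normalized to no-inhibitor and no-enzyme controls, then Hill-fitted. Unlinked protease at 25 nM; AMC peptide 10 µM.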

[16] = ZIKV-mCherry secondary qHTS for Zika virus inhibitors (AID 1347158); also: potency is read from the fitted curve at half-maximal effect
Summary of the method: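 After overnight seeding at 37 °C, Vero cells receive compound and then ZIKV-mCherry (MOI 1). Following 48-72 h infection, cells are fixed, counterstained with Hoechst, and imaged; percent infected cells is derived from an mCherry intensity cut-off of 450 RFU.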

[17] = qHTS of pediatric cancer cell lines to identify multiple opportunities for drug repurposing: Primary screen for RD cells (AID 1347104); settings: RD rhabdomyosarcoma viability, CellTiter-Glo luminescence, 48 h; also: potency is read from the fitted curve at half-maximal effect; nearly all actives have a fitted effect of over 55% in size
Summary of the method: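 Readout: CellTiter-Glo luminescence, 48 h treatment. Controls DMSO (neutral) and bortezomib 2.3 µM final (positive). Potency and efficacy taken from primary-screen concentration-response curves.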

[18] = tested on: Zika virus NS2B-NS3 protease (unlinked); experiment: Optimization of GU AMC qHTS for Zika virus inhibitors: Unlinked NS2B-NS3 protease assay (AID 1347151); also: series mostly up to about 52 µM; nearly all actives have a fitted effect of over 80% in size
Summary of the method: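 Fluorescence read-out (340 nm ex / 450 nm em) of AMC peptide cleavage, taken immediately and after 15 min at room temperature (~20% conversion). Enzyme was the unlinked NS2B–NS3 complex at 25 nM in Tris pH 8.0 buffer.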

Measured: Potency

Chain of Furin (Homo sapiens) (P09958 whole entry, looked up): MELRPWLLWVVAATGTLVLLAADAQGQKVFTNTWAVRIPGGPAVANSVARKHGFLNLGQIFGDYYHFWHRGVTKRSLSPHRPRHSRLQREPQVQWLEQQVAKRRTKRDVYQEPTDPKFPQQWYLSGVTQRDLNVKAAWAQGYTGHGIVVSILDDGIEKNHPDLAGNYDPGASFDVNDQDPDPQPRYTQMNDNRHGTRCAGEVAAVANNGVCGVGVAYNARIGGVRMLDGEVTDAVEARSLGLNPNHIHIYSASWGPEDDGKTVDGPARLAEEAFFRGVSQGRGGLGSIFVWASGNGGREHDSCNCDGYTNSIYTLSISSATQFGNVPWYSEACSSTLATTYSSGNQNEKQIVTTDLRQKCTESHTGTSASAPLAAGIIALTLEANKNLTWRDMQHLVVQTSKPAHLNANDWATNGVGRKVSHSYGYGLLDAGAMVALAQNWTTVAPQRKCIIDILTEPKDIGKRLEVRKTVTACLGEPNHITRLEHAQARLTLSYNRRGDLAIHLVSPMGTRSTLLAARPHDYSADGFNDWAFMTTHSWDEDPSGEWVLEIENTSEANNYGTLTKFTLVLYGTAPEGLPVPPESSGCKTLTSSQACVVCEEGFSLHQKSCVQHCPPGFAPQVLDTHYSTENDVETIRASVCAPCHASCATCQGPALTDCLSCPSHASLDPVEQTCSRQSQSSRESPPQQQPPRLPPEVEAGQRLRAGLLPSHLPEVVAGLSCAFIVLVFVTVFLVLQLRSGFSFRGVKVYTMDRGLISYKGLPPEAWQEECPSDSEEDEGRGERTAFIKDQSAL
Chain of Lysine-specific demethylase 5B (Homo sapiens) (Q9UGL1 whole entry, looked up): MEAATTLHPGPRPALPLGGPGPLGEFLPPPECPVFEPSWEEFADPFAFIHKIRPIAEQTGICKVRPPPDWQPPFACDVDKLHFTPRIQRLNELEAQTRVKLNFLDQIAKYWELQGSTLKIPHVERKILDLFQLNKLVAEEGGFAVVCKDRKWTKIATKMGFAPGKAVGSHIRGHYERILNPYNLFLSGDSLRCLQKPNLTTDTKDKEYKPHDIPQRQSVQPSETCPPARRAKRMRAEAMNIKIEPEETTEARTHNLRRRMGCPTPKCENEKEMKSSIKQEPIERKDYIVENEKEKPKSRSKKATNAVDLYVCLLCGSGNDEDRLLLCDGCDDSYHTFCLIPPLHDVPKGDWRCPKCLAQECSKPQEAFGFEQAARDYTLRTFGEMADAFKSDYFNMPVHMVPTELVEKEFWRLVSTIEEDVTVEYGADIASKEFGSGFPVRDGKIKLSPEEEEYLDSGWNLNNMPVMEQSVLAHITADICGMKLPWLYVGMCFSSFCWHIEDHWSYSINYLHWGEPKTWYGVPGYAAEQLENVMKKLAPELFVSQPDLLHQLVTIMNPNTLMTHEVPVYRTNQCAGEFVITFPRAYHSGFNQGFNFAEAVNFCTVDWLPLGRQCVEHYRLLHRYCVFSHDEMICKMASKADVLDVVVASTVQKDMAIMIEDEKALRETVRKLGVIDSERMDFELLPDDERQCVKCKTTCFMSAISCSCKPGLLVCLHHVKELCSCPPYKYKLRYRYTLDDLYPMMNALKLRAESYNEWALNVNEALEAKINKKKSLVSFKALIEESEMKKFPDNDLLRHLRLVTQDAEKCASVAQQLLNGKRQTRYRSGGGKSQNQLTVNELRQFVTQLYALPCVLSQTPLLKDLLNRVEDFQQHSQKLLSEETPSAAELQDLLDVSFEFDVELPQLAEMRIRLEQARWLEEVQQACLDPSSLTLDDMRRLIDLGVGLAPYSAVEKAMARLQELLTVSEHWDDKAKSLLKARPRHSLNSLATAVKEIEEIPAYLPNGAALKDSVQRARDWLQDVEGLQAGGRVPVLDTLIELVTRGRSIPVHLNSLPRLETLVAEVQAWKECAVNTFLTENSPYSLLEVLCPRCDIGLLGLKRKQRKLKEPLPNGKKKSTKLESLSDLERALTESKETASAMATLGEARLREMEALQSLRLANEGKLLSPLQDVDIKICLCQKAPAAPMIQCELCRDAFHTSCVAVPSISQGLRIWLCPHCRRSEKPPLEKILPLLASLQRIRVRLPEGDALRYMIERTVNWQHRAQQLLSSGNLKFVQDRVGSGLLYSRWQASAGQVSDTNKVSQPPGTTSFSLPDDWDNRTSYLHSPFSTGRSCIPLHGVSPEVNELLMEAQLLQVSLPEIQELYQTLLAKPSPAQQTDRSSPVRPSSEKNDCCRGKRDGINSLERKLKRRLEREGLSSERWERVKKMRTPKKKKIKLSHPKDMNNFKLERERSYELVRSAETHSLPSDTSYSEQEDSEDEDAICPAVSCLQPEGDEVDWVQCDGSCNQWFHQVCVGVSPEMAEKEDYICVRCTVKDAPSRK

CCC(C)/C=C(C)/C=C/C1=CC2=CC(=O)C3(C)OC(C)(O)C(C(=O)OC)C3C2=CO1 (configuration not stated)
active: [1] 19.2 µM | [3] 21.5 µM
inactive: [2]

O=S(=O)(c1ccccc1)N(CC(F)(F)F)c1ccc(C(O)(C(F)(F)F)C(F)(F)F)cc1
inactive: [4] | [2]

Cc1ccc(OC[C@H](O)[C@H](C)NC(C)C)c2c1CCC2
inactive: [4] | [2]

CN[C@H]1CC[C@@H](c2ccc(Cl)c(Cl)c2)c2ccccc21
active: [5] 21.9 µM | [6] 23.7 µM | [7] 15.5 µM
inactive: [8]

CC(C)(C)Sc1c(CC(C)(C)C(=O)O)n(Cc2ccc(Cl)cc2)c2ccc(OCc3ccc4ccccc4n3)cc12
active: [9] 31.2 µM | [1] 3.93 µM | [10] 2.82 µM | [2] 4.47 µM | [3] 3.93 µM | [11] 14.1 µM
inactive: [12] | [13] | [14]

COc1cc(C[C@H]2C(=O)OC[C@@H]2Cc2ccc(OC)c(OC)c2)ccc1O
inactive: [4] | [10] | [2]

O=S(=O)(Nc1cc(Cl)c(Oc2cnc3ccccc3c2)c(Cl)c1)c1ccc(Cl)cc1Cl
inactive: [14]
active: [9] 13.9 µM | [1] 1.75 µM | [10] 1.78 µM | [2] 3.98 µM | [3] 2.21 µM | [12] 2.51 µM

O=C(Nc1cc(C(F)(F)F)cc(C(F)(F)F)c1)c1cnc(Cl)nc1C(F)(F)F
inactive: [2]
active: [1] 24.8 µM | [10] 15.8 µM | [3] 44.1 µM

Cc1noc(-c2ccc(-c3ccc(CC(=O)O)cc3)cc2)c1NC(=O)O[C@H](C)c1ccccc1Cl
inactive: [14]
active: Furin (Homo sapiens) 69.8 µM | [9] 44.1 µM | [15] 31.2 µM | [1] 5.55 µM | [10] 3.16 µM | [2] 4.47 µM | [3] 4.94 µM | [11] 20 µM | [12] 7.94 µM

Cc1cc(OCCCS(C)(=O)=O)cc(C)c1-c1cccc(COc2ccc3c(c2)OCC3CC(=O)O)c1 (configuration not stated)
active: [1] 8.79 µM | [10] 12.6 µM | [3] 7.84 µM
inactive: [2]

N#Cc1ccc(N2N=C3c4ccc(C(=O)O)cc4CC[C@@H]3[C@@H]2C2CCCC2)cc1Cl
active: [9] 8.79 µM | [15] 15.6 µM | [1] 2.21 µM | [16] 2.51 µM | [10] 1.41 µM | [2] 2 µM | [3] 1.75 µM | [12] 4.47 µM
inactive: Furin (Homo sapiens) | [11] | [13] | [14]

CC#C[C@@H](CC(=O)O)c1ccc(OCc2cccc(-c3ccc(C(F)(F)F)cc3)c2)cc1
inactive: [11] | [13] | [14]
active: Furin (Homo sapiens) 24.1 µM | [9] 12.4 µM | [15] 13.9 µM | [1] 0.698 µM | [2] 1.58 µM | [3] 0.987 µM | [12] 5.62 µM

Oc1cccc(-c2c3nc(c(-c4cccc(O)c4)c4ccc([nH]4)c(-c4cccc(O)c4)c4nc(c(-c5cccc(O)c5)c5ccc2[nH]5)CC4)C=C3)c1
active: [17] 26.6 µM | [1] 22.4 µM | [3] 20 µM | [11] 3.16 µM
inactive: Furin (Homo sapiens) | [16]

COc1ccc2cc(-c3cc(-c4cc(Cl)cc(Cl)c4)nn3C(C)c3ccc(C(=O)NCCC(=O)O)cc3)ccc2c1 (configuration not stated)
inactive: [2]
active: [1] 5.55 µM | [10] 2.24 µM | [3] 4.94 µM

O=C(O)c1cccc(-c2ccc(-c3cn(C(=O)N4CCCCC4Cc4ccccc4)nn3)cc2)c1 (configuration not stated)
active: Furin (Homo sapiens) 55.5 µM | [9] 27.8 µM | [15] 31.2 µM | [1] 4.41 µM | [10] 3.98 µM | [2] 3.98 µM | [3] 3.5 µM
inactive: [11] | [12] | [13] | [14]

CC(C)C[C@H](C(=O)O)c1cc(-c2ccc(C(F)(F)F)cc2)cc(-c2ccc(C(F)(F)F)cc2)c1
inactive: [12] | [14]
active: Furin (Homo sapiens) 17.5 µM | [9] 9.87 µM | [15] 15.6 µM | [1] 3.12 µM | [2] 3.55 µM | [3] 3.5 µM

CCC(CC)(NC(=O)C(C)C)C(=O)N[C@@H](CCCN=C(N)N)C(=O)NC1(C(=O)NC(c2ccc(F)cc2)c2ccc(F)cc2)CCCC1
inactive: Furin (Homo sapiens) | [18] | [2] | [13] | [14]

CCc1ccccc1OC[C@@H](O)CN[C@H]1CCCc2ccccc21
inactive: [4] | [10] | [2]
